The values that follow come from ChEMBL document CHEMBL1961873, “Compounds: GSK PKIS; Assays: Nanosyn kinase panel” (2012).

SMILES strings stand for the structures.

Test [1] concerns the target Sphingosine kinase 1 (Homo sapiens) (UniProt Q9NYA1). The settings on record: at 1 µM.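 Also: mean SPHK1 inhibition value reported from the GSK PKIS kinase panel screen.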
For test [2], the target named is T1, Sphingosine kinase 2 (Homo sapiens) (UniProt Q9NRA0).
T1 sequence (whole entry): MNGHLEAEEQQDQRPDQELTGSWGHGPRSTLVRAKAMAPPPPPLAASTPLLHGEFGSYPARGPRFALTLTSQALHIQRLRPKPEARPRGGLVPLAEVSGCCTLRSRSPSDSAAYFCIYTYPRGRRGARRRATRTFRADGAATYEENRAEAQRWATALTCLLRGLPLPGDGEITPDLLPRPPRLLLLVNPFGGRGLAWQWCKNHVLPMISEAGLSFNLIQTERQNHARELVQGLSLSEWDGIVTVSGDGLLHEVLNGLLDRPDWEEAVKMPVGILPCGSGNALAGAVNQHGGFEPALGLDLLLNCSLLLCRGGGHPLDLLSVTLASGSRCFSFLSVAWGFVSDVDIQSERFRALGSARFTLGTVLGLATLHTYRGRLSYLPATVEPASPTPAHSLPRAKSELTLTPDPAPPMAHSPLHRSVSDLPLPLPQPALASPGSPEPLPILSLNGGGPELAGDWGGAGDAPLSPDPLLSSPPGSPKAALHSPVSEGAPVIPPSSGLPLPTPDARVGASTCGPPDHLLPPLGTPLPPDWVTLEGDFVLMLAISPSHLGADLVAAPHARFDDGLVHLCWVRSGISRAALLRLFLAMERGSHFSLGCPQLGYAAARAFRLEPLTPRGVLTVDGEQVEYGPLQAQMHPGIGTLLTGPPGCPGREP
The settings on record: at 0.1 µM.

In test [3] the target is T1, Sphingosine kinase 2 (Homo sapiens). The settings on record: at 1 µM.
The target of test [4] is Casein kinase II subunit alpha (Homo sapiens) (UniProt P68400). The settings on record: at 0.1 µM.
Chain of Casein kinase II subunit alpha (Homo sapiens) (P68400 whole entry, looked up): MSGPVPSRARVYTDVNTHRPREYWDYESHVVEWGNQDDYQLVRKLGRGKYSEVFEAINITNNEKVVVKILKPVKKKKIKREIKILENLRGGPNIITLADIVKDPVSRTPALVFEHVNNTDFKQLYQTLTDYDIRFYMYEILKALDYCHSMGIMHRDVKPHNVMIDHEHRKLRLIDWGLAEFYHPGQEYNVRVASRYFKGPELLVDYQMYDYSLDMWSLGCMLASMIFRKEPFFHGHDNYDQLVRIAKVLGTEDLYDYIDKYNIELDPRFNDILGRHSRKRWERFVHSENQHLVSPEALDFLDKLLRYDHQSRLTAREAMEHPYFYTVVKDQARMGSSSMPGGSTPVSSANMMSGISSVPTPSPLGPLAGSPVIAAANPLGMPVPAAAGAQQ
For test [5] the target is unchanged. The settings on record: at 1 µM.
For test [6], the target named is T2, Inhibitor of nuclear factor kappa-B kinase subunit alpha (Homo sapiens) (UniProt O15111).
T2 sequence (whole entry): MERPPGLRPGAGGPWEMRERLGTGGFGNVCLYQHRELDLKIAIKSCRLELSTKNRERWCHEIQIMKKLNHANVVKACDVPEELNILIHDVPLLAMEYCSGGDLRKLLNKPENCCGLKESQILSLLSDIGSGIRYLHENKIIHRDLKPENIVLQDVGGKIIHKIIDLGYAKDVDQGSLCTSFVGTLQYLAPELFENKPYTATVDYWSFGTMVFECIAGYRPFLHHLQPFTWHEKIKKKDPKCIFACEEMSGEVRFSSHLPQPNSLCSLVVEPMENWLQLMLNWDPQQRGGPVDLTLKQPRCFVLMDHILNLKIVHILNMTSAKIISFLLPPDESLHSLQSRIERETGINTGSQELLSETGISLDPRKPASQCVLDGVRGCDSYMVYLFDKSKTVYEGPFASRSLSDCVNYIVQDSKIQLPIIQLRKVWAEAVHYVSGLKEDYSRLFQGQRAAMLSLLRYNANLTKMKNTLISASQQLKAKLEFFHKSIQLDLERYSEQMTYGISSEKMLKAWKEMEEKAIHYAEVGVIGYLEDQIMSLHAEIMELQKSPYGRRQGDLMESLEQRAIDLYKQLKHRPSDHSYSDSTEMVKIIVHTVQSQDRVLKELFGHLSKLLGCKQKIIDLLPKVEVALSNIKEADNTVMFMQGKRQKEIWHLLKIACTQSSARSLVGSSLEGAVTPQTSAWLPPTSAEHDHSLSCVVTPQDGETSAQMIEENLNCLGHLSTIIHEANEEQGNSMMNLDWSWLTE
The settings on record: at 0.1 µM.

For test [7], the target named is T2, Inhibitor of nuclear factor kappa-B kinase subunit alpha (Homo sapiens). The settings on record: at 1 µM.
The target of test [8] is T3, Inhibitor of nuclear factor kappa-B kinase subunit beta (Homo sapiens) (UniProt O14920).
T3 sequence (whole entry): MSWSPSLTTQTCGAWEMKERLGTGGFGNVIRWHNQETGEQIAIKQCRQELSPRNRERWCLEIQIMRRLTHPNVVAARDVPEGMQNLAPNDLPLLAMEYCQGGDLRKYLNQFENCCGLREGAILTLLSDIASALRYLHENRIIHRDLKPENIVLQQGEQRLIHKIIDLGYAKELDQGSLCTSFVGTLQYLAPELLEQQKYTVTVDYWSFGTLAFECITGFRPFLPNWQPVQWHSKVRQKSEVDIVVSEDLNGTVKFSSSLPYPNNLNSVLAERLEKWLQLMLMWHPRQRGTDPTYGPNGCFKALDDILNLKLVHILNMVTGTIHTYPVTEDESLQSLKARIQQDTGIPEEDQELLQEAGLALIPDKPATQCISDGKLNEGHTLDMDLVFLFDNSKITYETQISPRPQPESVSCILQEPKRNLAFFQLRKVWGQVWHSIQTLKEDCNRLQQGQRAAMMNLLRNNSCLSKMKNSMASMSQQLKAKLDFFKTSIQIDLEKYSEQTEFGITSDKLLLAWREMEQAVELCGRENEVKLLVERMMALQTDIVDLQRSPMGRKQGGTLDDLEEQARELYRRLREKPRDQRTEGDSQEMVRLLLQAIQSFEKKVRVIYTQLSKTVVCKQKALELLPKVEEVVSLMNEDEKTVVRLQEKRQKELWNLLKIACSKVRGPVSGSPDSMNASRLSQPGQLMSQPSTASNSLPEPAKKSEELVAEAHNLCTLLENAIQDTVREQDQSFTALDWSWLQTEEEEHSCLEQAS
The note with it: at 0.1 µM.

The target of test [9] is T3, Inhibitor of nuclear factor kappa-B kinase subunit beta (Homo sapiens). The note with it: at 1 µM.
The target of test [10] is T4, Inhibitor of nuclear factor kappa-B kinase subunit epsilon (Homo sapiens) (UniProt Q14164).
T4 sequence (whole entry): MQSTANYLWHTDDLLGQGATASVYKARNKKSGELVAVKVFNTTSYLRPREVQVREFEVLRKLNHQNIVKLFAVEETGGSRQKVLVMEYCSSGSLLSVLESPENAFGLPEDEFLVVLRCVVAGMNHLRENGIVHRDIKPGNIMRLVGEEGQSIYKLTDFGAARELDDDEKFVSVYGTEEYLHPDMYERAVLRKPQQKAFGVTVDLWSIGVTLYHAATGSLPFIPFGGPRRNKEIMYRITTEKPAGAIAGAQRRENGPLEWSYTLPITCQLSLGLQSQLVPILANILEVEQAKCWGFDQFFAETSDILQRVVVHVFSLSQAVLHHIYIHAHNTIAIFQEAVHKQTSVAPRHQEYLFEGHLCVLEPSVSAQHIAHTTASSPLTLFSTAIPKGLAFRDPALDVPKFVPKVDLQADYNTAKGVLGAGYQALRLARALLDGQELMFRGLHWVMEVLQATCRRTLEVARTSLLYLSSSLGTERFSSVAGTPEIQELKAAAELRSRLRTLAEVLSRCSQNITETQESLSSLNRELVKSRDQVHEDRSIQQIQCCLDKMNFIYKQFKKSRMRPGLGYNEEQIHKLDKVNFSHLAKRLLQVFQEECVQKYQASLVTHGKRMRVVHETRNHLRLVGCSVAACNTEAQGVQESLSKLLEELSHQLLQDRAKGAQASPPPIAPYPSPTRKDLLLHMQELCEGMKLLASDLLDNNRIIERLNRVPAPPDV
The note with it: at 0.1 µM.

Test [11] has as its target T4, Inhibitor of nuclear factor kappa-B kinase subunit epsilon (Homo sapiens). The settings on record: at 1 µM.
The target of test [12] is T5, Serine/threonine-protein kinase Nek1 (Homo sapiens) (UniProt Q96PY6).
T5 sequence (whole entry): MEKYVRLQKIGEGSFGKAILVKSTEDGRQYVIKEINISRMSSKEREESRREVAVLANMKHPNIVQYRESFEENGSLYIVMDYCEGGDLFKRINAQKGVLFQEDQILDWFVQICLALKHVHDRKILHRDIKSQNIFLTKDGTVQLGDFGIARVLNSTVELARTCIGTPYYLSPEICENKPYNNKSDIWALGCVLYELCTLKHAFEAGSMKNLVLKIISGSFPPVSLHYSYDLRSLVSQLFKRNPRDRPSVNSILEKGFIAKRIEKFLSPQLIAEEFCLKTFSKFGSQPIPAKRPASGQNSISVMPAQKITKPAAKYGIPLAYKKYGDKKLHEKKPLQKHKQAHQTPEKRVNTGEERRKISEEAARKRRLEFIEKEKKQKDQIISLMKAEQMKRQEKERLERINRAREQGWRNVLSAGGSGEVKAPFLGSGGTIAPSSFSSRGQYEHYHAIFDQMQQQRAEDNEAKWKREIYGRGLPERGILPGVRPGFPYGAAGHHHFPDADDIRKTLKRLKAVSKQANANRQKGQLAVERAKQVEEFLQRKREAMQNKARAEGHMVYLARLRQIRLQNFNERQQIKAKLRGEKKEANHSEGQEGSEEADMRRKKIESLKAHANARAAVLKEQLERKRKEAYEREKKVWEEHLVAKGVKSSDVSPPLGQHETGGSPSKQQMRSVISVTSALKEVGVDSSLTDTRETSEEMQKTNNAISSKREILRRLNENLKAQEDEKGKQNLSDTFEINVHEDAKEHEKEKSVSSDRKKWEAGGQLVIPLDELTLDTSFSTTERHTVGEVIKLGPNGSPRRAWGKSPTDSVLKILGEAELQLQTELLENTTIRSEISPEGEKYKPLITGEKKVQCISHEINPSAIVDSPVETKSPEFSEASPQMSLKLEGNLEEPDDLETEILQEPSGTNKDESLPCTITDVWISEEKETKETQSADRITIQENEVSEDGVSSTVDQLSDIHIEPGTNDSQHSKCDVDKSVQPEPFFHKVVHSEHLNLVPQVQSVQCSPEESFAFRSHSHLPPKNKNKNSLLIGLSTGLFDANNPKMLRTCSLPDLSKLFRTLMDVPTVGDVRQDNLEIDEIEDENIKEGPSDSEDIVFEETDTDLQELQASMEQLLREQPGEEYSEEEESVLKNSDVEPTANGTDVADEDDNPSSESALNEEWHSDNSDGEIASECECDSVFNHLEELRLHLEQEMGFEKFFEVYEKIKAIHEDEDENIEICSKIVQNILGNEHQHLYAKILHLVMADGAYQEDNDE
The note with it: at 0.1 µM.

Test [13] deals with T5, Serine/threonine-protein kinase Nek1 (Homo sapiens). The settings on record: at 1 µM.
In test [14] the target is T6, Serine/threonine-protein kinase Nek2 (Homo sapiens) (UniProt P51955).
T6 sequence (whole entry): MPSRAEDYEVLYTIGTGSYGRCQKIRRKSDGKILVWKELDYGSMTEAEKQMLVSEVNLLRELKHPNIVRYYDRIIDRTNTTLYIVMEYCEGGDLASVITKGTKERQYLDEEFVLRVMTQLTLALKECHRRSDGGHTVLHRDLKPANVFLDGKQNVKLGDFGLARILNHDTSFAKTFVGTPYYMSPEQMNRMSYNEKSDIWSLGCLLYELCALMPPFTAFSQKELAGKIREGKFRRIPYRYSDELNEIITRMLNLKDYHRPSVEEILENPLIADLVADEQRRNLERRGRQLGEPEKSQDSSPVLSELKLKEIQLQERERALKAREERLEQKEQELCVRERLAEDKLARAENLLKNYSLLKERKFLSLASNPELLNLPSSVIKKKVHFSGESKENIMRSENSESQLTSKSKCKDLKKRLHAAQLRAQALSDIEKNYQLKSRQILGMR
The note with it: at 0.1 µM.

Test [15] concerns the target T6, Serine/threonine-protein kinase Nek2 (Homo sapiens). The settings on record: at 1 µM.
Test [16] addresses Serine/threonine-protein kinase Nek6 (Homo sapiens) (UniProt Q9HC98). The note with it: at 0.1 µM.
For test [17] the target is unchanged. The note with it: at 1 µM.
Test [18] addresses Serine/threonine-protein kinase Nek7 (Homo sapiens) (UniProt Q8TDX7). The settings on record: at 0.1 µM.
Test [19] has the same target. The settings on record: at 1 µM.
Test [20] addresses T7, Serine/threonine-protein kinase Nek9 (Homo sapiens) (UniProt Q8TD19).
T7 sequence (whole entry): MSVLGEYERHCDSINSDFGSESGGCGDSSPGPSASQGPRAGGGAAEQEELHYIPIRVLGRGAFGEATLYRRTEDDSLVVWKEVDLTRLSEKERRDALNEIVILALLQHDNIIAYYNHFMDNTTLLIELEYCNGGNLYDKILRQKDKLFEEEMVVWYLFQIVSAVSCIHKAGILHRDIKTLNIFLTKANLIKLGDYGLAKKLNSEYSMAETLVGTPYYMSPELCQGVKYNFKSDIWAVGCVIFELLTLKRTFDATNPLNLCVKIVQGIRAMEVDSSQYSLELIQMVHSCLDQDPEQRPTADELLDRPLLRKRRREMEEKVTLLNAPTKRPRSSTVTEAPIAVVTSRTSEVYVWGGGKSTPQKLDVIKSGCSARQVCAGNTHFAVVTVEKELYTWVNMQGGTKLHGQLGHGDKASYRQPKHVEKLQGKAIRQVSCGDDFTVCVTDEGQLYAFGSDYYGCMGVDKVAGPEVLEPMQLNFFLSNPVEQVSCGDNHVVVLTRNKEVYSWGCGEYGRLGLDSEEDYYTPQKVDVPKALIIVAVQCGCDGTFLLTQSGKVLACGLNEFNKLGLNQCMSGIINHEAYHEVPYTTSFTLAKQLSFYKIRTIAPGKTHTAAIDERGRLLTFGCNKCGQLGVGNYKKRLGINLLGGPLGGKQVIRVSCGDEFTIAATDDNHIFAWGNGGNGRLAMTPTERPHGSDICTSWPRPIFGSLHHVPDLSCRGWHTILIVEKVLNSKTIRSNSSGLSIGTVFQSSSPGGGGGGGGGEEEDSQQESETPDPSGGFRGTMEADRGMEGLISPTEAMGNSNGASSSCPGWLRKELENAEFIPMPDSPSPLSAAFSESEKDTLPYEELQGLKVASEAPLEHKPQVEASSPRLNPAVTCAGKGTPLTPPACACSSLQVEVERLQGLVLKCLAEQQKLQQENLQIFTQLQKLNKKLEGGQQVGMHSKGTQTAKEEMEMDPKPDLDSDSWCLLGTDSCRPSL
The note with it: at 0.1 µM.

Chain of Serine/threonine-protein kinase Nek6 (Homo sapiens) (Q9HC98 whole entry): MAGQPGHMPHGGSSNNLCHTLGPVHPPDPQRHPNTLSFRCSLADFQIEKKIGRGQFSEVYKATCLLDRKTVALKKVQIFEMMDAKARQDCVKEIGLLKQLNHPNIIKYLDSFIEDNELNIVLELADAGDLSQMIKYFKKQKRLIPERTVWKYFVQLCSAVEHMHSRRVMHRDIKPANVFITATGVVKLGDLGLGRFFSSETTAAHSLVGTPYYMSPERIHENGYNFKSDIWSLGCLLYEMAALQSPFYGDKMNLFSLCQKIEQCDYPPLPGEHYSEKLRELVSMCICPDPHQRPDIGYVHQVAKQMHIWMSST
Chain of Serine/threonine-protein kinase Nek7 (Homo sapiens) (Q8TDX7 whole entry, looked up): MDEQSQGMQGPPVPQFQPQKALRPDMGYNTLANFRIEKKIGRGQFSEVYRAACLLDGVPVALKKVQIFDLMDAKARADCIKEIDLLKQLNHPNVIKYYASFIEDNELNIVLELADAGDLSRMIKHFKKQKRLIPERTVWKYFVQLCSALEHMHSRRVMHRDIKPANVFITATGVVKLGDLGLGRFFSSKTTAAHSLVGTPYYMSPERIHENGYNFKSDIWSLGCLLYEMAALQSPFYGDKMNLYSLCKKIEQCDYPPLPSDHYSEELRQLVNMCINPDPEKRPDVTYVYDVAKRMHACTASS
Chain of Sphingosine kinase 1 (Homo sapiens) (Q9NYA1 whole entry): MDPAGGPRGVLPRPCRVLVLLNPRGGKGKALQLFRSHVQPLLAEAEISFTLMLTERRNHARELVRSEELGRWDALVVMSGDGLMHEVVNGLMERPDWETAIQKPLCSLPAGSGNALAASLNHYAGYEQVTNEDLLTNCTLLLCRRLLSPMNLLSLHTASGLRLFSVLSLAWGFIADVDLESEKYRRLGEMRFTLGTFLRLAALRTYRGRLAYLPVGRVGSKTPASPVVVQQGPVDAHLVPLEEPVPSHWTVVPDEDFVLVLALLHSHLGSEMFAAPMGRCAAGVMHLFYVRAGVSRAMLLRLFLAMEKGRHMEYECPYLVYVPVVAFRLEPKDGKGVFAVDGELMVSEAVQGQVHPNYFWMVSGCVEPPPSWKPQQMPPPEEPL

Usually inhibition stands for the relative decrease from the control value, in per cent. For `OCCCNc1nccc(-c2c(-c3ccc(F)cc3)nn3cc(C(F)(F)F)ccc23)n1`, the inhibition in test [1] is -0.86%; in test [2], 1.62%; in [3], -1.3%; in [4], 1.23%; in test [5] it was 6.41%; in [6], -2.66%. For the same molecule, the inhibition in [7] is 1.51%; in [8], 1.75%; in test [9], -0.39%; in test [10], 0.9%; in test [11], 0.15%; in test [12], -0.37%. The inhibition in test [13] is 0.3%; in [14], 2.83%; in [15] it was 2.24%; in test [16] it was 4.06%; in test [17], -0.92%; in test [18], 2.99%. For the same molecule, the inhibition in [19] is -4.27%; in test [20], 7.44%.
